# Screens deposited in PubChem by The Scripps Research Institute Molecular Screening Center.
# Hits are enriched below; roughly 3.5% of the tested compounds scored in any of these assays.
# GPR151 ag: activators of human GPR151, primary screen, cell-based, PathHunter beta-arrestin, luminescence | activation, % at 11.2 µM | 650,000 tested, 1% active | G-protein coupled receptor 151 (Homo sapiens), Q8TDV0 | PathHunter beta-arrestin GPR151 cells | AID 1508602, 2020; in the data active = activation above about 4.9%;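 note: 0% = median of compound wells and 100% = cells with positive control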
# FBW7 act: FBW7 E3 ligase activators, primary screen, biochemical, AlphaScreen, human; AlphaScreen FBW7–phospho-cyclin E peptide binding, activator screen; normalized activity (activation), % at 26.1 µM; 650,000 tested, 0.13% active; in the data active = normalized activity above about 1.9%;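 note: purified mutant Fbw7 with reduced substrate affinity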
# MITF primary: MITF inhibitors, primary screen, biochemical, AlphaScreen, human; Microphthalmia-associated transcription factor (Homo sapiens), O75030; AlphaScreen MITF homodimerization, bead proximity signal; inhibition, % at 2.6 µM; 650,000 tested, 0.91% active; AID 1259374, 2018; in the data active = inhibition above about 50%;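 note: 0% = vehicle wells with protein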
# TEAD-YAP block: TEAD-YAP interaction inhibition, primary screen, TEAD-YAP interaction inhibitor project, luminescence, HEK-TIYL cells. inhibition, % at 9.12 µM. AID 1259422, 2018. TEAD-Gal4/YAP UAS-luciferase luminescence. 640,000 tested, 1.4% active; in the data active = inhibition above about 32%;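 note: 0% = median of test compound wells and 100% = reference inhibitor wells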
# Starred values were filed as active, the others as inactive.
SMILES,GPR151 ag,FBW7 act,MITF primary,TEAD-YAP block
CCOC(=O)N1CCN(C(=O)C2CCN(Cc3cccc(OC)c3O)CC2)CC1,-0.8,-0.1,54.9*,-5.6
Cc1ccc(/C=C(/C#N)c2ccc3c(c2)OCO3)cc1[N+](=O)[O-],-0.8,-0.2,4.9,-1.9
O=C(c1cccc(F)c1)N1CCC(Cn2cnc3ccccc32)CC1,2.2,-0.1,49.8,3.7
NC(=O)c1ccc(-c2nc(Nc3ccccc3)c3ncn(-c4ccsc4)c3n2)cc1,-0.1,0.2,16.0,50.3*
O=C1NC(=S)N/C1=C/c1ccc(O)c(O)c1,0.8,-0.2,87.3*,17.3
COc1ccc(-n2ncc3c(N4CCCCC4)ncnc32)cc1,-7.9,0.4,12.2,90.8*
c1ccc(Nc2nc(NC3CC3)c3ncn(-c4ccsc4)c3n2)cc1,-1.2,0.1,1.1,49.3*
COc1cc(NC(=O)CSc2ccc(C(=O)O)cn2)cc(OC)c1,0.3,0.1,-0.8,-10.7
CCOc1ccc(NC(=O)c2ncn[nH]2)cc1,-0.1,-0.1,-0.3,39.4*
CC(NC(=O)c1cccc(Br)c1)C1CCCO1 (stereo not given),-0.4,-0.1,-23.6,-6.6
CCOc1ccc2ccccc2c1/C=N/NC(N)=S,-0.9,-0.1,-16.7,40.3*
NC(=NCc1ccccc1)c1cccc([N+](=O)[O-])c1,-0.1,0.2,-4.7,5.7
COc1cc2nc(Nc3cnccn3)nc(Nc3cc(OC)c(OC)c(OC)c3)c2cc1OC,1.5,0.0,15.2,32.7*
S=C(Nc1ccccc1Cl)N(CCCN1CCCC1)Cc1ccco1,-0.1,-0.5,-5.9,-4.2
COc1cc(Nc2nc(Nc3cccc(N(C)C)c3)ncc2C)cc(OC)c1OC,-1.0,0.0,11.1,54.1*
COc1ccc(N2C(=O)c3ccc(NC(C)=O)cc3C2=O)cc1,1.2,0.1,4.9,4.6
CC1CCN(c2cc(N3CCN(C(=O)c4ccccc4)CC3)c([N+](=O)[O-])cc2F)CC1,-2.5,-0.1,-2.6,11.5
Oc1ccc(CCNc2nc(Nc3ncccn3)nc3c2ncn3-c2ccsc2)cc1,-1.2,0.0,1.2,56.0*
O=S(=O)(Nc1cc(Br)c2oc3c(c2c1)CCCC3)c1ccc(Cl)cc1,0.8,-0.1,-11.5,-0.9
C=CCN1CCN(C(c2ccccc2)c2nnnn2C2CCCC2)CC1 (stereo not given),-0.3,1.9*,15.3,-2.6
Oc1c(C(c2cccnc2)N2CCCC2)ccc2cccnc12 (stereo not given),0.0,-0.2,65.4*,9.2
COc1ccc(OC)c(CN2CCN(Cc3ccc(OC)c(OC)c3OC)CC2)c1,-1.4,-0.2,31.6,-4.7
O=C(NCc1ccccn1)c1cn(-c2ccc(Cl)cc2)c(=O)c2ccccc12,2.3,-0.3,4.2,5.0
CC1CCN(C(=O)CSc2ncccc2-c2nc3ccccc3[nH]2)CC1,-1.6,0.3,-9.4,48.9*
COc1ccc(C(=O)Nc2ccccc2)cc1S(=O)(=O)NC1CCCCC1,-0.6,0.0,-1.1,0.8
SMILES,GPR151 ag,FBW7 act,MITF primary,TEAD-YAP block
COC(=O)c1ccc(C2Nc3ccc(C(=O)O)cc3C3C=CCC32)cc1 (stereo not given),0.4,-0.9,74.6*,4.2
CCN(Cc1ccncc1)C1CCN(c2ccc(NC(=O)COc3ccccc3)cc2)CC1,2.0,-0.2,18.2,-4.3
CCC(=O)Nc1ccc(NC(=S)NC(=O)/C=C/c2ccco2)cc1,1.1,-0.1,12.0,-1.5
CCOC(=O)c1c(NC(=O)COc2ccc(Br)cc2Br)sc2c1CCCC2,0.9,-0.1,1.4,-0.3
COc1ccc(C=O)cc1OC(=O)c1ccc(C)cc1,0.2,0.0,0.3,-2.0
N#Cc1ccccc1OCC(=O)N/N=C/c1ccc(Cl)cc1Cl,-0.7,-0.2,2.1,-1.2
CC1CCCCN1S(=O)(=O)c1ccc(C(=O)OCC(=O)c2ccc([N+](=O)[O-])cc2)cc1 (stereo not given),-0.3,0.2,6.9,-3.5
C/C(CC(=O)Nc1cccc(Cl)c1)=N\NC(=O)c1ccccc1O,-0.3,0.0,-2.9,-24.5
Cc1cnc(Nc2nc3ccccc3n2C)nc1Nc1ccc2c(c1)OCO2,-0.2,-0.1,3.8,32.3*
COc1ccc(-n2ncc3c(N4CCCCCC4)ncnc32)cc1,-5.0,0.1,-6.7,96.8*
O=C(Nc1ccc(F)cc1F)c1ccc(Cl)c([N+](=O)[O-])c1,-2.0,0.0,11.5,56.0*
